An excerpt weighted towards active compounds, which were near 4.7% of everything screened.
SKKanGAS inh – blocks kanamycin growth of S. pyogenes SKKanGAS strain. BacTiter-Glo, 6 h. inhibition, % at 7.5 µM. 300,000 compounds, 1.3% hits. AID 1662;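 active = mean replicate score, as percent of positive control median, at least 50; inconclusive = mean below 50 but one replicate at or above 50; inactive = mean and every replicate below 50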;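 also: strain carries kanamycin resistance gene driven by streptokinase promoter and grows in 40 µg/ml kanamycin; loss of luminescence reflects streptokinase promoter inhibition or plain growth inhibition; 0% = median of DMSO wells and 100% = positive control at its reference dose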
TIM10 inh – TIM10 yeast growth inhibition. S. cerevisiae TIM10 strain growth, BacTiter-Glo luminescence, 24 h. inhibition, % at 10 µM. 330,000 compounds, 1.4% hits. AID 463195;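 active = inhibition of 40% or more at the single tested concentration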;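 also: wild-type TIM10 isogenic control strain grown at permissive 25 °C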
tim23-1 inh – growth inhibitors of tim23-1 mutant yeast | S. cerevisiae tim23-1 growth, BacTiter-Glo luminescence, 24 h | inhibition, % at 20 µM | 330,000 compounds, 1.3% hits;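 active = growth inhibition of the mutant yeast at or above 50%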;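 also: temperature-sensitive mutant grown at 25 °C; plate controls were DMSO-treated mutant yeast for no effect and medium wells lacking yeast for full effect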
Calb FLC – affects C. albicans growth with fluconazole. growth inhibition, % (concentration not given with the values). 300,000 compounds, 0.57% hits. C. albicans CaCi-2 (fluconazole-resistant clinical isolate) + fluconazole, Alamar Blue growth, 48 h;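 active = growth inhibition above about 58% in most replicates, limit read from the data, passing the limit was not always enough; inconclusive = exactly half the replicates above a set limit; inactive = most replicates below a set limit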;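 also: all wells also contain fluconazole at 8 µg/ml as a sub-toxic cotreatment; 0% = median of DMSO wells and 100% = median of geldanamycin control wells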
PfHsp90 yeast 2 – inhibits growth of yeast expressing Plasmodium falciparum Hsp90 | AID 504621 | 310,000 compounds, 0.32% hits | inhibition, % at 9.4 µM | S. cerevisiae expressing PfHsp90, BacTiter-Glo ATP, 48 h; yeast lacking PDR1 and PDR3 efflux regulators;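 active = every replicate shows inhibition above about 80%, whatever the replicate mean, limit read from the data; inconclusive = mean inhibition reaches the set limit but some replicate falls short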;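 also: 0% = DMSO neutral controls and 100% = 20 µM radicicol positive controls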
tim10-1 inh – inhibits growth of tim10-1 mutant yeast; S. cerevisiae tim10-1 ts strain growth, BacTiter-Glo, 24 h; inhibition, % at 20 µM; 330,000 compounds, 2.2% hits;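 active = inhibition of at least 40%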;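 also: mutant grown at 25 °C; 0% = DMSO wells with yeast and 100% = wells holding no yeast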
tim10-1 conf – tim10-1 yeast growth inhibition, confirmed. AID 463213. inhibition, % at 20 µM. shares compounds with tim10-1 inh. 7,400 compounds, 56% hits. S. cerevisiae tim10-1 ts strain growth, BacTiter-Glo, 24 h;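 active = inhibition of yeast growth at or above a set limit in either of two repeat tests at 20 µM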;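 also: tim10-1 mutant grown at permissive 25 °C to find synthetic lethal compounds; 0% = DMSO yeast wells and 100% = medium wells without yeast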
tim10 confirm – confirmation of TIM10 yeast growth inhibitors | shares compounds with TIM10 inh | S. cerevisiae tim10 strain growth, BacTiter-Glo luminescence, 24 h | inhibition, % at 10 µM | 4,600 compounds, 63% hits;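 active = inhibition of yeast growth at or above a set limit in either of two replicates at 10 µM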;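 also: this counterscreen used the strain with wild-type TIM10; 0% = yeast with DMSO and 100% = medium wells lacking yeast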
tim23-1 confirm – tim23-1 yeast growth inhibition, confirmed; AID 463218; S. cerevisiae tim23-1 growth, BacTiter-Glo luminescence, 24 h; inhibition, % at 20 µM; shares compounds with tim23-1 inh; 4,400 compounds, 83% hits;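 active = inhibition above about 39% in either of two replicate wells at 20 µM, limit read from the data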;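 also: temperature-sensitive tim23-1 mutant grown at 25 °C; 0% = DMSO wells with yeast and 100% = medium wells without yeast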
* = called active by the depositor; ? = inconclusive; / = not tested or not shown.

SMILES	SKKanGAS inh	TIM10 inh	tim23-1 inh	Calb FLC	PfHsp90 yeast 2	tim10-1 inh	tim10-1 conf	tim10 confirm	tim23-1 confirm
Cc1ccc(/C=[N+](/C)[O-])cc1	7	-6	7	-1	5	7	/	/	/
Cc1ccc(/C(N)=N/OC(=O)CCc2ccccc2)cc1	5	55*	75*	-11	-25	46*	49*	60*	61*
Cc1ccc(O)c(N=Cc2cc(Cc3ccccc3)cc([N+](=O)[O-])c2O)c1	5	37	51*	98*	101*	52*	29	/	61*
COc1ccccc1CCCNC(=O)C1CCC(=O)N(CCCN2CCCC2=O)C1 (stereo not drawn)	-4	-9	-6	4	-15	1	/	/	/
Cc1c(NC(=O)c2cccnc2Cl)c(=O)n(-c2ccccc2)n1C	3	-12	7	3	-10	12	/	/	/
O=C(Nc1ccccc1F)Nc1ccccc1OC(F)F	9	26	31	8	15	20	/	/	/
C/C(=N\NC(=S)Nc1cccc(C)c1)c1ccccc1	22	60*	51*	-8	-16	51*	50*	-23	52*
O=C(Nc1cc(C(F)(F)F)ccc1N1CCCC1)C1CCCO1 (stereo not drawn)	/	-5	-6	/	19	-3	/	/	/
NC(=S)Nc1ccc(Cl)c(Cl)c1	-4	14	8	21	19	11	/	/	/
Cc1ccc(Cn2ccnc2C(=O)Nc2ccccc2)cc1	14	5	15	-15	10	31	/	/	/
Cc1nc(N2CCN(Cc3ccc(Cl)cc3)CC2)c2oc3ccccc3c2n1	16	42*	54*	0	-25	53*	36*	49*	43*
Cc1cc(N)n2ncc(-c3cccc(Br)c3)c2n1	/	51*	82*	/	-11	46*	50*	52*	40*
N/C(=N\OC(=O)N1c2ccccc2Sc2ccccc21)c1ccccc1	-7	84*	66*	94*	-9	61*	48*	85*	50*
CCN(CC)S(=O)(=O)c1cccc(C(=O)Nc2cc(C)on2)c1	-1	-13	14	3	-2	-3	/	/	/
COc1ccc2sc(-c3ccc(SC)cc3)c(/C=C/c3ccc(OC)c(OC)c3)c2c1	/	5	25	/	/	15	/	/	/
O=C(CCS(=O)(=O)c1ccccc1)Nc1cccc2c1C(=O)NC2=O	-1	-13	-1	-6	5	17	/	/	/
CCN1CCN(c2nc(-c3ccccn3)nc3ccccc23)CC1	-8	-24	-98	-4	/	-35	/	/	/
O=C(c1ccccn1)c1conc1C(=O)c1ccc(Br)cc1	3	72*	78*	18	10	69*	73*	63*	87*
O=[N+]([O-])c1nn(-c2ccc3c(c2)OCCO3)n(O)c1=NC1CCCCCC1	7	55*	56*	16	-19	53*	56*	45*	48*
Cn1ncc(Br)c1C(=O)N1CCCCCC1	-2	1	11	0	11	3	/	/	/
CCCOc1ccc2c(c1)C(=NN=C(N)N)c1cc(OCCC)ccc1-2	12	32	62*	10	0	76*	38*	/	33
Cc1ccc(/C=C/C(=O)NC2CCCCCCC2)o1	5	46*	52*	-7	-8	55*	57*	38*	58*
COc1ccc(Cl)cc1C(=O)Nc1ccc(NC(=O)C(C)C)cc1	-6	41*	53*	4	2	53*	45*	36*	42*
O=C1CS(=O)(=O)N(Cc2cccc(F)c2)c2ccc(Br)cc21	/	34	66*	/	-29	48*	48*	/	-6
S=c1[nH]nc(C2CCCCC2)n1/N=C/C=C/c1ccccc1	4	39	57*	?	-21	54*	31	/	37
SMILES	SKKanGAS inh	TIM10 inh	tim23-1 inh	Calb FLC	PfHsp90 yeast 2	tim10-1 inh	tim10-1 conf	tim10 confirm	tim23-1 confirm
Cc1ccc(S(=O)(=O)NN2C(=O)/C(=C/c3cccc(F)c3)SC2=S)cc1	5	40*	71*	-5	-65	47*	28	40*	-24
Cc1ccccc1CSCCNC(=O)CSCc1ccc([N+](=O)[O-])cc1	3	22	38	-46	-61	38	/	/	/
COc1cccc(C(=O)Nc2ccc(Cl)c(C(F)(F)F)c2)c1	8	61*	68*	-8	57	64*	57*	50*	75*
Cc1[nH]n(-c2ccccc2)c(=O)c1C(C[N+](=O)[O-])c1ccc(F)cc1 (stereo not drawn)	9	48*	83*	-2	18	60*	41*	12	64*
C=CCNC(=O)/C(C#N)=C/c1ccccc1Cl	4	66*	85*	8	-25	51*	63*	74*	80*
O=C(Nc1cccc(NC(=O)c2cccnc2)c1)c1ccccc1	?	-1	-18	-9	5	-24	/	/	/
Clc1cccc(/C(Cc2nc3ccccc3[nH]2)=N\Nc2ccccc2)c1	93*	65*	59*	14	8	46*	30	5	22
O=C(Cc1ccc([N+](=O)[O-])cc1)N/N=C/c1ccc([N+](=O)[O-])o1	?	-1	16	6	-3	16	/	/	/
Cc1ccc2cc(C=C(C#N)C#N)c(N3CCCCC3)nc2c1	6	45*	75*	58*	-11	55*	45*	25	73*
CN(C)CCCN(C(=O)c1ccc(S(=O)(=O)N2CCc3ccccc3C2)cc1)c1nc2c(F)cccc2s1	12	18	4	-10	-8	35	/	/	/
Cc1oc(-c2nc3ccccc3n2C)cc1C(=O)c1ccccc1	16	53*	56*	8	43	48*	33*	-29	73*
Cc1ccc(/C=N/n2c(-c3ccccc3)n[nH]c2=S)cc1	8	-9	11	-4	12	-4	/	/	/
C/C(=N\NC(=O)CNC(=O)c1cccc(F)c1)c1ccc2ccccc2c1	1	-4	-13	-17	-13	-9	/	/	/
CCc1[nH]nc2c1C(c1ccc(Br)s1)C(C#N)=C(N)O2 (stereo not drawn)	/	75*	82*	/	13	85*	83*	-22	80*
S=c1[nH]nc(C2CCCCC2)n1/N=C/c1ccccc1Br	16	35	52*	-7	-16	42*	26	/	63*
O=C(OCCCOC(=O)c1ccccc1O)c1ccccc1O	34	-5	-1	4	/	-16	/	/	/

Screening results: PubChem BioAssay, several laboratories
